# In the supplement of paper PMC11219838:
# Values without a mark were called inactive.
# Legend:
# [1] = tested on: Caenorhabditis elegans dauer (daf-2(e1370)); experiment: proportion of mobile C. elegans dauer larvae relative to DMSO control (fraction of DMSO control); higher = more viable, less nematicidal, active = 0.63 or less; extreme values may be limits of the assay; conditions: 60 µM; 5 days; temperature: 20 °C
# How it was run: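 Synchronized C. elegans daf-2(e1370) larvae were held at 25 °C for 48 h on MYOB plates with E. coli OP50 to form dauers, and about 20 dauers were added per 96-well well in liquid NGM. Compound was pinned to 60 µM final (0.6% v/v DMSO), and sealed plates were shaken at 200 rpm for 5 days at 20 °C. The proportion of mobile worms was scored under a dissection microscope relative to DMSO controls and averaged over two biological replicates.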
# Ditylenchus dipsaci = experiment: proportion of mobile D. dipsaci (mixed stage) relative to DMSO control (fraction of DMSO control); higher = more viable, less nematicidal, active = 0.86 or less; extreme values may be limits of the assay; conditions: 60 µM; 5 days; temperature: 20 °C
# How it was run: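 The worms, D. dipsaci raised on pea plants in Gamborg B-5 agar, were recovered through a filter funnel into water. Each well of a 96-well plate then held about 20 of them in distilled water plus pinned compound at 60 µM final (0.6% v/v DMSO), and the sealed plates were shaken at 200 rpm at 20 °C for 5 days. Following addition of 2 µL 1 M NaOH, mobile worms were counted by microscopy, and mobility was expressed against DMSO controls as the average of two biological replicates.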
Structure (SMILES),proportion of mobile C. elegans dauer larvae [1],proportion of mobile D. dipsaci (Ditylenchus dipsaci)
Cc1ccc(-c2noc(COc3cc(C)ccc3C)n2)cc1,1,1
Clc1ccc(OCc2nc(-c3cccnc3)no2)c(Cl)c1,1,1
CCOc1cc(-c2nc(-c3ccccc3OC)no2)cc(OCC)c1OCC,1,1
COc1ccccc1CC(=O)Nc1ccc(-c2noc(-c3ccc(Cl)cc3)n2)cc1,1,1
O=C(c1ccccc1-c1nc(-c2ccccc2)no1)N1CCCCC1,1,1
C=CCOc1cccc(-c2nc(-c3cccnc3)no2)c1,1,1
CC(=O)c1c(C)cc(C)c(CSc2nnc(-c3ccco3)o2)c1C,1,1
Cc1ccccc1-c1noc(COc2ccc(Cl)cc2Cl)n1,1,1
Clc1ccc(OCc2nc(-c3ccc4c(c3)OCO4)no2)cc1,1,1
CNC(=O)c1ccccc1-c1nc(-c2ccc(F)cc2)no1,1,1
O=C(CSc1nnc(-c2ccccc2Cl)o1)Nc1nccs1,1,1
Cc1cc(OCc2nc(-c3ccncc3)no2)cc(C)c1Br,1,1
